Many of the other results were omitted from the sample, so hits are more common in it than they were.
Dicer inh = human Dicer pre-microRNA cleavage inhibition; Q9UPY3; cat-ELCCA pre-miR-21 Dicer processing, chemiluminescence; stronger effect = higher value; z-score at 25 µM; 6% of 47,000 active; AID 1347074; in the data active means z-score above about 3, passing the limit was not always enough;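 further: higher signal means more uncleaved substrate so more Dicer inhibition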
Target sequence (Q9UPY3 whole entry, looked up): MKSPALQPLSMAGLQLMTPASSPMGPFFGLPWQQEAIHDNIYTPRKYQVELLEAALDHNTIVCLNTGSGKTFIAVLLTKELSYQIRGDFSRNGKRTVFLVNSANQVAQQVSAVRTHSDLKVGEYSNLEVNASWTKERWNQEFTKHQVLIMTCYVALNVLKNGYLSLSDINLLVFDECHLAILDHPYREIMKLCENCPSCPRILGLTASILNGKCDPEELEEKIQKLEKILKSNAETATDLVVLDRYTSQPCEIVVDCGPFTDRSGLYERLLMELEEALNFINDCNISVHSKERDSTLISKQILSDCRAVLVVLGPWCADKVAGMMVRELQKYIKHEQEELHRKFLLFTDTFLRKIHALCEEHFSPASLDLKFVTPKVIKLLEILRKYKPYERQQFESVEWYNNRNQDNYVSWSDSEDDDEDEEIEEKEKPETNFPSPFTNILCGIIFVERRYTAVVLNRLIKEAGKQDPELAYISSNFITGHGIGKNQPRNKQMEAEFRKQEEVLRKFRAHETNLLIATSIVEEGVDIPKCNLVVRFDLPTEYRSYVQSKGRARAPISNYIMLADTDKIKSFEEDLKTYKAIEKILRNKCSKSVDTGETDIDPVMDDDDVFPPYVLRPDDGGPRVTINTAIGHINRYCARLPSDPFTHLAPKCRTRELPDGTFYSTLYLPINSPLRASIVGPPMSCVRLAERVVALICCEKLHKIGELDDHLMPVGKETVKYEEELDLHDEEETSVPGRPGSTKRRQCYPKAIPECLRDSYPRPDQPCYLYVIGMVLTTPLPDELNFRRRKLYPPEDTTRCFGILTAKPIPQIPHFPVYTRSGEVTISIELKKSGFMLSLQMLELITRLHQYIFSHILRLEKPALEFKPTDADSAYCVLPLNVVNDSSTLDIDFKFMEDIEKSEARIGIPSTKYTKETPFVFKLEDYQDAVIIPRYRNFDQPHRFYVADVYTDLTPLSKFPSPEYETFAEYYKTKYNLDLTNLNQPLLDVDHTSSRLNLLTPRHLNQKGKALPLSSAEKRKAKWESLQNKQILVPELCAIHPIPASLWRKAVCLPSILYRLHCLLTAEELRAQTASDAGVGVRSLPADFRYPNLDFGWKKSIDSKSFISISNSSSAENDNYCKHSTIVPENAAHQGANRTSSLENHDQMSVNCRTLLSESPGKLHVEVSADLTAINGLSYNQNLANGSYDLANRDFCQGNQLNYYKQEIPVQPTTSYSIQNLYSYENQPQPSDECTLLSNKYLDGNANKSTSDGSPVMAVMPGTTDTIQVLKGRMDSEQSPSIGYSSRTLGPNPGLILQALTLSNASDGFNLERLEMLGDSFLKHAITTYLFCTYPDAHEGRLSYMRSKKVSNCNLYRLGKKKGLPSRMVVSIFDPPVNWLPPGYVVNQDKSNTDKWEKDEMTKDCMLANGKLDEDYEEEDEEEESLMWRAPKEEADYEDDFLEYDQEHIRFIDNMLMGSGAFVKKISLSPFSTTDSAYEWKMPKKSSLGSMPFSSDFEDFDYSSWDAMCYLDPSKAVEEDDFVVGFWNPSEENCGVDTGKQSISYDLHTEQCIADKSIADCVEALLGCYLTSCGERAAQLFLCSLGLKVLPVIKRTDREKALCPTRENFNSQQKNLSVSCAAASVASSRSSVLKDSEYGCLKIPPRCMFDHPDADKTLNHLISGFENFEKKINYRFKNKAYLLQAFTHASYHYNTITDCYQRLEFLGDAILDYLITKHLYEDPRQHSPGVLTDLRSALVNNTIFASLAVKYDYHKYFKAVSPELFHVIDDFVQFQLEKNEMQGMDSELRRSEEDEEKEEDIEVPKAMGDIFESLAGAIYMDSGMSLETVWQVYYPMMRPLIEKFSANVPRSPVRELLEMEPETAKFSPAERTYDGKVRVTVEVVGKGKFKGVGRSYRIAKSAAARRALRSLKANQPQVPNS
Numbers stand for hits; . = inactive.

SMILES	Dicer inh
CC(=O)N(C(C)=O)N(C(C)=O)c1cc2ccccc2cn1	.
Oc1ccc(Cc2nc3ccccc3[nH]2)cc1	.
Cc1c(-c2ccnn2S(=O)(=O)c2ccccc2F)sc2ccccc12	.
O=C(O)c1cc(-c2ccccn2)nc2ccccc12	.
CC(=O)Nc1ccc(NC(=O)c2nccnc2C(=O)O)cn1	.
CN(C(=O)CSc1ccc(Cl)cc1)c1ccc(F)cc1F	.
O=C1c2ccccc2C(=O)N1CC1CN(CC(O)C(F)(F)F)CCO1 (stereo unspecified)	.
CCOC(=O)Cc1nc2ccccc2[nH]1	.
Nc1ccc(C(=O)O)c2c(C(=O)O)cccc12	.
COc1cccc(OC)c1C(=O)Oc1ccc2c(=O)c(Oc3ccccc3Br)coc2c1	.
CCOc1ccc(/C(O)=C2\C(=O)C(=O)N(c3nnc(C)s3)C2c2ccccc2F)cc1 (stereo unspecified)	.
CCOc1ccc(C2C(C(=O)OCc3ccccc3)=C(C)NC3=C2C(=O)CC(C)(C)C3)cc1 (stereo unspecified)	.
COc1ccc(Cl)cc1N1C(=O)CC(C)(C)CC1=O	.
CCc1ccc(C2Nc3cccc4cccc(c34)N2)cc1	.
Cc1c(S(=O)(=O)Nc2ccc(Cl)c(Cl)c2)sc2ccc(Cl)cc12	.
CC(C)(C)c1ccc(-c2cc(NC(=O)c3ccccc3F)n[nH]2)cc1	.
COc1ccc(/C=C/c2nc(-c3ccccc3O)n[nH]2)cc1	26
O=C1c2ccccc2S(=O)(=O)N1CCCCN1CCN(c2ncccn2)CC1	.
CCOCCOC(=O)COc1ccc2c(=O)c(-c3ccc(Cl)cc3)coc2c1	3.5
CCSc1nc2c(c(=O)n1C)C1(CCCC1)Cc1ccccc1-2	6.2
C=CCN1C(=O)C(O)(CC(=O)c2ccccc2)c2ccccc21 (stereo unspecified)	.
CCCS(=O)(=O)c1c(S(=O)(=O)CCC)c2ccccn2c1C(=O)c1ccc(C)cc1	.
O=C(O)C1CC(=O)N(Cc2ccc(F)cc2)C1 (stereo unspecified)	.
COc1ccc(-c2nc3n(n2)C(c2ccc(OC)c(OC)c2)C2=C(CCCC2=O)N3)cc1OC (stereo unspecified)	.
CCN1C(=O)C(O)(CC(=O)c2ccncc2)c2ccccc21 (stereo unspecified)	.
SMILES	Dicer inh
CCOC(=O)C1=C(C)NC(=O)NC1c1ccc(C#Cc2ccccc2)s1 (stereo unspecified)	.
N/C(=N\NS(=O)(=O)c1cc(C(F)(F)F)cc(C(F)(F)F)c1)c1ccccn1	.
CCOC(=O)c1cnc(NNC(=O)c2ccc(F)cc2)nc1C(F)(F)F	.
CCC1CCCCN1Cc1c(C)[nH]c2ccc(Br)cc2c1=O (stereo unspecified)	.
Cc1cccc(NC(=S)NNC(=O)NNC(=S)Nc2cccc(C)c2)c1	.
Clc1ccccc1OCCSc1nc2ccccc2[nH]1	.
Nc1ccc2nc(SCc3ccc(Cl)cc3)sc2c1	3.9
CCCn1c(=O)cc(N)n(-c2ccc(Cl)cc2)c1=O	5.1
COc1ccc(-c2noc(-c3cccc(C)c3)n2)cc1OC	.
O=C(c1ccc(Cl)cc1)c1coc2c1cc(O)c1ccccc12	.
COc1ccc(OC)c(C2SCCN2S(=O)(=O)c2ccc(F)cc2)c1 (stereo unspecified)	.
Cc1ccc(Cl)c(NC2=CC(=O)CC(C)(C)C2)c1	.
CCOC(=O)c1[nH]c(Cc2[nH]c(C(=O)OCC)c(C)c2C)c(C)c1C	.
CN(C)/C=C(\C#N)c1cccc(C(F)(F)F)c1	.
COc1ccc(N2C(=O)CC(Sc3nc(CC(C)C)ccc3C#N)C2=O)cc1 (stereo unspecified)	.
COC(=O)C1=C(C)NC2=C(C(=O)CC(C)(C)C2)C1c1cccc(F)c1 (stereo unspecified)	.
O=C(Nc1ccc(F)cc1)C1Sc2nnc(-c3ccccc3)n2NC1c1ccc(F)cc1 (stereo unspecified)	.
CN(C)CCCNCc1cccn1C	3.1
Cn1ncc2c(NC3CCCCC3)ncnc21	.
O=C(CSC1=NCCS1)n1c2c(c3ccccc31)CCCC2	.
CC(=O)N[C@@H]1[C@@H](O)[C@H](O)[C@@H](CO)O[C@@H]1O	.
Cn1c(=O)c2c(nc(Oc3cc(Cl)c(Cl)cc3Cl)n2Cc2ccccc2)n(C)c1=O	.
CSc1ccc(/C=C/c2nc(=O)c3ccccc3o2)cc1	.
O=C1OC(c2ccc(Cl)cc2)Sc2ccccc21 (stereo unspecified)	.
OC(COC1=NCNc2cc(Cl)ccc21)c1ccc2c(c1)OCCCO2 (stereo unspecified)	.
SMILES	Dicer inh
COc1ccccc1C1SCCN1S(=O)(=O)c1ccc(Cl)cc1 (stereo unspecified)	.
CC1=CC(C)C2(CO)COC(c3ccc(O)cc3)C1C2C (stereo unspecified)	3.9
COc1cc(C2c3c(oc4ccccc4c3=O)C(=O)N2c2ccccn2)ccc1OCc1ccccc1 (stereo unspecified)	.
CCn1c[n+](CC(O)COc2ccccc2OC)c2ccccc21 (stereo unspecified)	7.7
CCc1ccccc1NNC(=O)CCc1ccccc1	.
CCOC(=O)c1c(OC)cccc1OC	.
CCOC(=O)C1=C(C)NC2=C(C(=O)CC(c3ccc(Cl)cc3)C2)C1c1ccc(N(C)C)cc1 (stereo unspecified)	.
COc1ccc(OCCSc2nc3ccccc3n2CC(=O)O)cc1	.
Cc1cc(NNS(=O)(=O)c2ccc(Cl)cc2)nc2c1c(C)nn2C	4.4
Cn1c(-c2ccccc2)cccc1=O	3.8
CCOC(=O)C(NC(=O)CC)(Nc1ccc(F)cc1)C(F)(F)F (stereo unspecified)	.
Cc1ccc(-c2nnc(-c3ccc(C)cc3)o2)cc1	5.1
Cc1ccc(Cn2c(=O)oc3ccccc32)cc1	.
CCC(C)(C)C1CCc2c(sc(N)c2C#N)C1 (stereo unspecified)	.
C#CCN1C(=O)C(O)(CC(=O)c2ccc(C)cc2C)c2ccccc21 (stereo unspecified)	.
CCOc1ccc(S(=O)(=O)Nc2c(C)n(C)n(-c3ccccc3)c2=O)cc1	.
O=c1oc(Nc2ccccc2)nc2ccccc12	3.6
CSc1ccc(C2Nc3ccccc3NC3=C2C(=O)CC(c2ccccc2)C3)cc1 (stereo unspecified)	.
O=C(ON=C1CC2CCCC(C1)N2Cc1ccccc1)c1ccc(F)cc1	3.1
O=C(CCc1ccc(O)cc1)NNC(=S)Nc1ccc(Cl)c(Cl)c1	.
CSc1cccc(NC(=S)NNC(=O)CC#N)c1	.
COC(=O)NC(=O)c1ccc(Oc2ccc(C(F)(F)F)cc2[N+](=O)[O-])cc1	.
CCOC(=O)c1c(C)n(-c2ccccc2)c2ccc(OC)cc12	.
CC(=O)COc1ccc(Cl)cc1Cl	.
CCOc1ccc2noc3c2c1C(=O)c1ccccc1-3	.
SMILES	Dicer inh
C=CCOc1ccc2[nH]c(C)c(C(=O)OCC)c2c1	.
COc1cccc(=O)c2c(C)n(CC(=O)c3ccccc3)c(C)c12	3.25
CCCC1=NN(c2ccccc2)C(=O)/C1=C/c1ccc(Cl)cc1	.
CCCn1c(C)cc(C)c(C#N)c1=O	.
O=C(NC1CCN(S(=O)(=O)c2cc(C(F)(F)F)cc(C(F)(F)F)c2)CC1)C1CCCCC1	.
Clc1ccc(CSc2nnc(SCc3ccc(Cl)cc3)s2)cc1	.
CCCS(=O)(=O)c1c(S(=O)(=O)CCC)c2ccc(C(N)=O)cn2c1C(=O)c1ccc(F)cc1	.
Cc1nc(N2CCCCC2)c(C#N)c(C)c1[N+](=O)[O-]	4.49
CC12C=CC(O1)C1C(=O)N(c3ccc(C(=O)O)cc3)C(=O)C12 (stereo unspecified)	.
CCOC(=O)CCc1nc2ccccc2[nH]1	.
COc1ccc(NC(=O)OC(C)C)cc1	3.5
Oc1c(Cl)cc(Cl)c2cccnc12	3.1
CC1SC(c2ccc(C(F)(F)F)cc2)N(c2ccc(C(F)(F)F)cc2)C1=O (stereo unspecified)	.
CS(=O)(=O)Nc1ccc(S(=O)(=O)Nc2ncccn2)cc1	.
CCOC(=O)C1=C(C)NC2=C(C(=O)CC(c3ccc(OC)cc3)C2)C1c1ccc(OC)cc1 (stereo unspecified)	.
CCCc1c(C)nc2ccc(OC)cc2c1SCCC(=O)O	3.5
CC(C)n1c(Sc2ncc([N+](=O)[O-])s2)nc2cc(Cl)ccc21	.
FC(F)(F)c1ccnc(N2CCC(NC(=S)NC3CC3)CC2)n1	.
